Source: PubChem BioAssay (NCI)
This is part of a sample that, as a whole, favours compounds with a hit. Of some 79,000 tested, about 15% had one in any assay. Values without a mark were called inactive. Calls of active or inactive are those of the source. No stated cut-off is given here; in the data, active means growth inhibition above about 70%; inactive means the rest.

What was measured:
[1] = NCI Yeast Anticancer Drug Screen. Data for the rad50 strain (AID 155);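 further: 0% = growth of vehicle-only cultures of the same strain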; conditions: S. cerevisiae rad50 strain growth inhibition, hits give high values
Outline: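 Relative growth inhibition (compound vs vehicle) was measured in yeast with a defined repair-gene alteration.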

[2] = NCI Yeast Anticancer Drug Screen. Data for the mec2-1 strain (AID 157); conditions: S. cerevisiae mec2-1 strain, hits give high values
Outline: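 Growth inhibition is read against vehicle-treated controls after compound exposure of the mec2-1 yeast strain, which is defective in DNA damage repair or cell cycle control.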

[3] = NCI Yeast Anticancer Drug Screen. Data for the sgs1 mgt1 strain (AID 161);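 further: 0% = growth of cultures given vehicle only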; conditions: S. cerevisiae sgs1 mgt1 strain, hits give high values
Outline: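 This yeast growth screen uses a strain with defined DNA-repair lesions; compound-treated growth is compared with vehicle-treated growth.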

[4] = NCI Yeast Anticancer Drug Screen. Data for the cln2 rad14 strain (AID 165);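 further: 0% = growth equal to vehicle treated cultures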; conditions: S. cerevisiae cln2 rad14 strain, hits give high values
Outline: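 Growth inhibition, relative to vehicle-treated controls, is the read-out. The test organism is a yeast strain with defined genetic alterations, cln2 rad14.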

[5] = NCI Yeast Anticancer Drug Screen. Data for the bub3 strain (AID 167); conditions: S. cerevisiae bub3 mutant strain, hits give high values
Outline: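 Screening used yeast with an engineered genetic alteration affecting cell cycle control. Compound-exposed cultures were compared with vehicle cultures, and reduced growth was taken as inhibition.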

[6] = NCI Yeast Anticancer Drug Screen. Data for the mlh1 rad18 strain (AID 175); conditions: S. cerevisiae mlh1 rad18 strain growth inhibition, hits give high values
Outline: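 Cells of a genetically altered yeast strain, deficient in DNA damage repair, were treated with compound. Their growth was then compared with that of vehicle-treated cultures to give inhibition.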

[7] = at 5.0 µM (retest, dose inferred, filed as 0.5)
[8] = at 50.0 µM (retest, dose inferred, filed as 5.0)

Compound | growth inhibition [1, 7] | growth inhibition [1, 8] | growth inhibition ([1]; at 50.0 µM) | growth inhibition [2, 7] | growth inhibition [2, 8] | growth inhibition ([2]; at 50.0 µM) | growth inhibition [3, 7] | growth inhibition [3, 8] | growth inhibition ([3]; at 50.0 µM) | growth inhibition [4, 7] | growth inhibition [4, 8] | growth inhibition ([4]; at 50.0 µM) | growth inhibition [5, 7] | growth inhibition [5, 8] | growth inhibition ([5]; at 50.0 µM) | growth inhibition [6, 7] | growth inhibition [6, 8] | growth inhibition ([6]; at 50.0 µM)
c1cnc2ccc3c4cccnc4ccc3c2c1 | 12% | 95% (active) | 96.8% (active) | 0% | 75% (active) | 75% (active) | 7% | 81% (active) | 61.3% | -17% | 67% | 59.5% | 2% | 66% | 75.8% (active) | 1% | 89% (active) | 80.4% (active)
CC12CCC(O)CC1=CCC1C2CCC2(C)/C(=C\C#N)CCC12 (stereo not given) | -6% | 53% | 69.2% | 5% | 78% (active) | 9.9% | 11% | 90% (active) | 52.3% | 2% | 81% (active) | -1.95% | 2% | 87% (active) | 31.3% | -8% | 97% (active) | 73.9% (active)
CCN(CC)CCOc1ccc(/C(C#N)=C/c2ccc3ccccc3c2)cc1 | 38% | 99% (active) | 99.5% (active) | 30% | 99% (active) | 99.5% (active) | 73% (active) | 100% (active) | 99.2% (active) | 28% | 99% (active) | 99.5% (active) | 53% | 99% (active) | 99.4% (active) | 35% | 99% (active) | 99.2% (active)
O=C(O)/C(=C\c1ccc(O)cc1)c1cccc2ccccc12 | 31% | 18% | 45.3% | -2% | 36% | 37.6% | -2% | 12% | 5.5% | 3% | 27% | 76.2% (active) | -21% | 22% | 61.5% | -4% | 49% | 48%
Cc1cc2c(cc1O)CC[C@@H]1[C@@H]2CC[C@]2(C)[C@@H](O)CC[C@@H]12 | -29% | -27% | 38.5% | -25% | -16% | 35.2% | -32% | -32% | 68% | -9% | -17% | 50.2% | -42% | -29% | 37.5% | -35% | -22% | 50%
CSc1ccc(/C=C2/C[N+](C)(C)C/C(=C/c3ccc(SC)cc3)C2=O)cc1 | 41% | 41% | 90.6% (active) | 22% | 22% | 90.7% (active) | 34% | 34% | 87.3% (active) | 20% | 20% | 86.5% (active) | 6% | 6% | 90.2% (active) | 32% | 32% | 86.7% (active)
C/C(=N\NC(N)=S)c1ccc(C2CCCCC2)cc1 | 73% (active) | 97% (active) | 97.2% (active) | 68% | 98% (active) | 95.7% (active) | 88% (active) | 99% (active) | 98.2% (active) | 61% | 97% (active) | 97% (active) | 60% | 97% (active) | 96.2% (active) | 83% (active) | 97% (active) | 94.5% (active)
CCCn1c2ccccc2c2ccc3c(c21)C(=O)C=CC3=O | 31% | 69% | 67.8% | 27% | 80% (active) | 61.9% | 37% | 73% (active) | 70.7% (active) | 18% | 35% | 56.3% | 37% | 80% (active) | 65% | 42% | 77% (active) | 62.7%
CC(=O)N(C1=CC(=O)c2ccccc2C1=O)c1ccc(C)cc1 | 16% | 99% (active) | 98.4% (active) | 31% | 97% (active) | 69.2% | 36% | 93% (active) | 91.6% (active) | 5% | 46% | 57.3% | 37% | 94% (active) | 93.5% (active) | 27% | 97% (active) | 58.1%
C=CCc1ccc2c(C)cc[n+](C)c2c1O | 12% | 99% (active) | 100% (active) | 19% | 99% (active) | 99.2% (active) | 21% | 99% (active) | 99% (active) | -17% | 99% (active) | 99.5% (active) | 1% | 99% (active) | 99.1% (active) | 23% | 99% (active) | 98.8% (active)
